What all share (experiment): NCI-60 one-dose screen, 48 h (100 = growth as untreated, 0 = no growth, -100 = all killed)
The test system of assay [1] is HCT-15 colon. The following applies: 10 µM unless noted.
The subject of assay [2] is HT29 colon. The conditions noted are these: 10 µM unless noted.
Assay [3] relates to SNB-75 CNS. The following applies: 10 µM unless noted.
Assay [4] relates to SNB-19 CNS. The following applies: 10 µM unless noted.
Assay [5] deals with U251 CNS. The following applies: 10 µM unless noted.
Assay [6] relates to PC-3 prostate. The conditions noted are these: 10 µM unless noted.
The test system of assay [7] is SK-MEL-5 melanoma. The conditions noted are these: 10 µM unless noted.
Assay [8] concerns UACC-62 melanoma. The following applies: 10 µM unless noted.
Assay [9] concerns SK-MEL-28 melanoma. The conditions noted are these: 10 µM unless noted.
The subject of assay [10] is SK-MEL-2 melanoma. The conditions noted are these: 10 µM unless noted.
Assay [11] concerns EKVX NSCLC. The following applies: 10 µM unless noted.
Assay [12] concerns SN12C renal. The following applies: 10 µM unless noted.
Assay [13] relates to UO-31 renal. The following applies: 10 µM unless noted.
Assay [14] deals with TK-10 renal. The following applies: 10 µM unless noted.
Assay [15] deals with ACHN renal. The conditions noted are these: 10 µM unless noted.
In assay [16] the test system is CAKI-1 renal. The conditions noted are these: 10 µM.
Assay [17] has as its system A498 renal. The following applies: 10 µM unless noted.
Assay [18] relates to CCRF-CEM leukemia. The conditions noted are these: 10 µM unless noted.
In assay [19] the test system is MOLT-4 leukemia. The following applies: 10 µM unless noted.
The test system of assay [20] is LOX IMVI melanoma. The following applies: 10 µM unless noted.

This is part of a sample that, as a whole, favours compounds with a hit. Of some 83,000 tested, about 20% had one in any assay.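 Each cell line was grown in a 96-well plate and treated with one concentration of compound for 48 hours. Values below 10 were considered active.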 A number with no mark means an inactive call. The source made the active and inactive calls.

On to `CCN(CC)CCN1C(=O)c2c(c3c4cccnc4[nH]c3c3ccc4ccccc4c23)C1=O`, for which the growth in assay [1] was 58.7%; in [2], 66.7%; in [3] it was 54.3%; in assay [4], 59.5%; in assay [5] it was 63.5%; in assay [6], 59.2%. For the same compound, the growth was 80% in [7]; 69.2% in assay [8]; 106% in assay [9]; 107% in assay [10]; 89% in assay [11]; 71.9% in [12]. Also, the growth was 53.2% in assay [13]; 121% in assay [14]; 35.9% in assay [15]; 46.5% in assay [16]; 77.3% in assay [17]; 21.9% in assay [18]. Besides, the growth in assay [19] was 12.8%.
Regarding `CCCCCCNC(=O)Oc1ccc(/C(=C(\C)c2ccc(Cl)cc2)c2ccc(OCCN(C)C)cc2)cc1`, the growth was 7.58% (active) in assay [1]; 5.99% (active) in assay [2]; 75.8% in assay [3]; 60.8% in [4]; 46% in [5]; 56% in assay [6]. The growth is 84.7% in assay [8]; -67.8% (active) in assay [20]; 75% in [9]; 98% in assay [10]; 60.5% in assay [11]; 69.9% in assay [12]. The growth in assay [13] is 43.6%; in assay [14] it was 88.9%; in assay [15] it was 71.5%; in assay [16] it was 70.4%; in assay [18], 36%; in assay [19] it was 13.4%.
As for `CCCCCCNC(=O)Oc1ccc(/C(=C(/C)c2ccc(OC)cc2)c2ccc(OCCN3CCCC3)cc2)cc1`, the growth was 17.3% in assay [1]; 13.9% in assay [2]; 85.5% in assay [3]; 72.2% in [4]; 58.6% in [5]; 67.7% in assay [6]. The growth in assay [8] is 74.2%; in assay [20], -39.1% (active); in assay [9] it was 60.3%; in assay [10] it was 93.4%; in assay [11], 79.5%; in [13], 38.7%. The growth in assay [14] is 116%; in assay [15], 84.3%; in assay [16] it was 87%; in [18], 62.4%; in assay [19] it was 30.4%.
Take `C#C[C@]1(O)CC[C@H]2[C@@H]3CC=C4c5sc(Nc6ccncc6)nc5CC[C@]4(C)[C@H]3CC[C@@]21C`: the growth in assay [1] is -71.4% (active); in assay [2], -4.61% (active); in [3], -49.4% (active); in assay [4] it was -36.8% (active); in assay [5] it was 1.97% (active); in assay [6], 1.86% (active). Further, the growth in [7] is -83.9% (active); in assay [8], -22.8% (active); in assay [9] it was -55.1% (active); in [10], -15% (active); in [11] it was -13.7% (active); in assay [12], 44.1%. Also, the growth in assay [13] is -61.8% (active); in assay [14], 12%; in [15] it was 18.8%; in assay [16], -19.4% (active); in assay [17], -52.2% (active); in assay [18] it was 4.46% (active). Also, the growth in assay [19] was -18.3% (active).
Consider `O=C1c2c(c3c4cccnc4[nH]c3c3ccc4ccccc4c23)C(=O)N1CCN1CCCCC1`, for which the growth in [1] was 45.5%; in assay [2] it was 44.8%; in assay [3], 53.8%; in assay [4], 41.1%; in assay [5], 55.1%; in [6], 59.5%. The growth was 48.1% in assay [7]; 49.6% in [8]; 97% in assay [9]; 114% in assay [10]; 78% in assay [11]; 45.2% in [12]. Moreover, the growth in [13] was 36.9%; in [14], 104%; in assay [15], 20%; in assay [16] it was 22.8%; in [17], 80.1%; in assay [18], 17.9%. Also, the growth in assay [19] is 6.84% (active).
Turning to `O=C1c2c(c3c4cc(Br)ccc4[nH]c3c3ccc4ccccc4c23)C(=O)N1CCN1CCNCC1`, the growth in assay [1] was -87.3% (active); in assay [2] it was 8.96% (active); in assay [3] it was 85%; in [4], 77.3%; in [5], -47.3% (active); in assay [6], 67.2%. Moreover, the growth in assay [7] is 91.4%; in [8], 78.8%; in assay [9], 95.9%; in [10], 113%; in [11], 85.9%; in [12], 84.8%. In addition, the growth is 58.7% in assay [13]; 69.6% in [15]; 66.1% in assay [16]; 97.1% in assay [17]; 3.91% (active) in assay [18]; 4.47% (active) in [19].
On to `CC(C)c1nn(-c2ccccc2)c(N2CCCCC2)c1/C=N/NC(N)=S`, for which the growth was 70.8% in assay [1]; 81.4% in assay [2]; 61.6% in assay [3]; 92% in assay [4]; 97.9% in assay [5]; 82.5% in assay [6]. The growth in assay [7] was 87.5%; in assay [8], 92.5%; in assay [9], 109%; in assay [10], 104%; in [11] it was 82.1%; in assay [12], 89.9%. Further, the growth is 64.5% in [13]; 113% in [14]; 87.2% in assay [15]; 69.2% in assay [16]; 66.2% in [17]; 89.7% in [18]. Also, in [19], the growth is 83.6%.
On to `COc1ccc(-c2no[n+]([O-])c2Nc2ccccc2Br)cc1`, for which the growth is 97.1% in assay [1]; 119% in assay [2]; 92% in [3]; 89.5% in [4]; 95% in assay [5]; 76.8% in [6]. In addition, the growth was 71.6% in assay [8]; 95.6% in [20]; 99.8% in assay [9]; 96.1% in assay [11]; 90.4% in assay [12]; 69.6% in assay [13]. In addition, the growth was 145% in [14]; 89.2% in assay [15]; 86% in assay [16]; 113% in assay [17]; 109% in [18].

Source of the values: PubChem BioAssay (NCI).
